According to PubChem BioAssay AID709 (SRMLSC, 2007):
The whole screen tested about 65,000 compounds, of which about 3,600 (5.5%) were called active. Shown is part of a subset that was picked to be rich in actives. Values without a mark were called inactive.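 The calls were made as follows: active = at 10 µM, mean starting fluorescence two-fold or more over control wells; inactive = the rest.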

experiment: intrinsic fluorescence of library compounds, ex339/em460 – biochemical, MLSMR library, data from DPM-DC assay, artefact control, profiling panel (AID 709); details: compound autofluorescence, ex339/em460 nm, NADH buffer; at 10 µM; stronger effect = higher value; 1 = no-compound wells, NADH background;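 also: signal is the first read of a kinetic run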

Row | Structure (SMILES) | fluorescence fold increase
1 | CN(C)CCCNc1c2c(c(C#N)c3nc4ccccc4n13)CCC2 | 2.1 (active)
2 | Clc1ccc(Cc2nn3c(-c4ccncc4)nnc3s2)cc1 | 1
3 | COC(=O)C(NC(C)=O)(Nc1nc2c(s1)CCCC2)C(F)(F)F (stereo unspecified) | 1.04
4 | CC1CCCN(C(=O)Cn2c(=O)oc3ccccc32)C1 (stereo unspecified) | 1.09
5 | O=C(Nc1ccncc1)c1c(F)cccc1F | 1.11
6 | CC(=O)N=c1ncn(CC(COC(C)=O)OC(C)=O)c2nc[nH]c12 (stereo unspecified) | 1.07
7 | Cc1cc(C(=O)CC#N)c(C)n1CC(F)(F)F | 1.05
8 | CCOc1ccc2nc(N3CCCN(C(=O)Nc4ccccc4C)CC3)c(C#N)cc2c1 | 1.7
9 | CCOc1ccc(-c2nnc3ccc(SC)nn23)cc1 | 1.17
10 | CC(Sc1nc2ccccc2c(=O)n1Cc1ccco1)C(=O)c1ccccc1 (stereo unspecified) | 1.1
11 | COc1ccc(N2CCN(C(=O)CSc3ncnc4c3cnn4-c3ccc(OC)cc3)CC2)cc1 | 1.23
12 | CC(c1nnc(SCC(=O)Nc2sccc2C#N)n1-c1ccc(Cl)cc1)N(C)C (stereo unspecified) | 1.06
13 | CN(CCc1ccccn1)S(=O)(=O)c1ccc2c3c(cccc13)C(=O)N2 | 3.89 (active)
14 | O=C(CN1CCN(C(=O)c2cccc(F)c2)CC1)Nc1ccccc1F | 1.17
15 | Cc1ccc(S(=O)(=O)NCc2nc3ccccc3c(=O)n2N)cc1 | 1.1
16 | Cn1nnnc1SCc1cc(=O)[nH]c2ccccc12 | 1.06
17 | O=C(O)c1ccc(NC(=O)C2CCCCC2)cc1 | 1.11
18 | OCc1n[nH]c(CO)n1 | 1.04
19 | COC(=O)c1ccc(Oc2nc(Nc3ccc(F)cc3)nc(N3CCCC3)n2)cc1 | 1.09
20 | CCc1c(C)nc2cc(-c3cccs3)[nH]n2c1=O | 2.07 (active)
21 | CCOc1c(OC)cc(C2C(C#N)=C(N)Oc3n[nH]c(-c4ccncc4)c32)cc1OC (stereo unspecified) | 1.13
22 | CCCC(=O)N1c2ccccc2NC2=C(C(=O)CCC2)C1c1ccc(F)cc1 (stereo unspecified) | 1.08

Row | Structure (SMILES) | fluorescence fold increase
23 | O=C(Cn1nc(Cc2cccnc2)c2ccccc2c1=O)NCC1CCCO1 (stereo unspecified) | 1.03
24 | N#Cc1c2c(c(N3CCN(CCO)CC3)n3c1nc1ccccc13)CCCC2 | 1.53
25 | COc1ccc(C(=O)Nc2nncs2)c(OC)c1 | 1.05
26 | COc1ccc(/C(O)=C2/C(=O)C(=O)N(c3nc(C)c(C)s3)C2c2ccco2)cc1 (stereo unspecified) | 1.08
27 | CC1CCCN(C(=O)c2ccc3c(c2)C(=O)N(CCC2=CCCCC2)C3=O)C1 (stereo unspecified) | 1.04
28 | COc1ccc(C2CC(c3ccc(C)cc3)Nc3ncnn32)cc1 (stereo unspecified) | 1.03
29 | Nc1ccc(-c2nnc(-c3ccc(-c4ccccc4)cc3)o2)cc1 | 3.89 (active)
30 | CCCn1c(=NC(C)=O)c(C(=O)OCC)cc2c(=O)n3ccccc3nc21 | 3.86 (active)
31 | c1ccc(-n2ncc3c(N4CCCC4)ncnc32)cc1 | 1.04
32 | COc1ccc(-c2cc(C(F)(F)F)n3nc(C(=O)N4CCOCC4)c(Cl)c3n2)cc1 | 1.17
33 | COc1ccc(-c2c3c(=O)n(C)c(=O)n(C)c3cn2NC(C)=O)cc1 | 2.81 (active)
34 | CCC(=O)Oc1cccc(C(=O)Nc2ccc(-c3nnc(-c4ccco4)o3)cc2)c1 | 1.53
35 | COc1ccc(OC)c2c1sc(=NC(=O)CN1C(=O)CCC1=O)n2C | 1.13
36 | O=C(Cn1cnc2c(nnn2-c2ccccc2)c1=O)N1CCC(Cc2ccccc2)CC1 | 1.07
37 | CC(C)CC(=O)N=C1SC2CS(=O)(=O)CC2N1CCc1ccccc1 (stereo unspecified) | 1.1
38 | Cc1nnc(SCC(=O)Nn2cnnc2)s1 | 1.03
39 | COc1ccc(S(=O)(=O)N(CCCN2CCCC2=O)Cc2cc3c(C)ccc(C)c3[nH]c2=O)cc1 | 1.97
40 | COC(=O)c1cn(C)c2ccc(S(=O)(=O)N3CC(C)CC(C)C3)cc2c1=O (stereo unspecified) | 0.95
41 | CCCCC(=O)Nc1ccc(C(=O)NCCCn2ccnc2)cc1 | 1.13
42 | COC(=O)c1sc(NC(=O)c2csc3c2CCCC3)nc1C | 1.25
43 | Cc1cccc(N=C2NC(=O)CS2)c1C | 1.01
44 | CCOC(=O)c1oc2ccccc2c1NC(=O)c1cccs1 | 1.25

Row | Structure (SMILES) | fluorescence fold increase
45 | CCOC(=O)CCc1c(C)c(C#N)c2[nH]c3ccccc3n2c1=O | 2.29 (active)
46 | C=CCSC1=C(C#N)C(c2cc(Br)c(O)c(OC)c2)CC(=O)N1 (stereo unspecified) | 1.07
47 | Cc1cc(=O)n(C)c(=O)n1CCCNc1ccccc1 | 1.05
48 | COc1cccc(-c2nnc(N(C)C(=O)c3ccno3)s2)c1 | 1.38
49 | CCOc1ccc2[nH]c(=O)c(CN(Cc3nnnn3CCc3ccccc3)CC3CCCO3)cc2c1 (stereo unspecified) | 1.82
50 | COc1cc(OC)c(NC(=O)c2ccc(Br)o2)cc1Cl | 1.09
51 | COc1cc(OC)cc(C(=O)Nc2ccc(-c3nc4ccccc4o3)c(O)c2)c1 | 2.11 (active)
52 | OC1CN=C2Sc3ccccc3N2C1 (stereo unspecified) | 1.06
53 | CCOC(=O)c1ccc(NC(=O)CSc2ncccn2)cc1 | 1.02
54 | COc1ccc(N(Cc2cc3cc(OC)ccc3[nH]c2=O)S(C)(=O)=O)cc1 | 3 (active)
55 | COc1ccc(-n2ncc3c(N4CCCc5ccccc54)ncnc32)cc1 | 2.48 (active)
56 | COc1ccc(C2CC(=O)C=C(NCC3CCCO3)C2)cc1 (stereo unspecified) | 1.07
57 | COc1ccccc1-n1c(CNC(=O)c2ccccc2)nnc1SCC(=O)Nc1nnc(C)s1 | 1.12
58 | O=c1oc2cc(O)ccc2cc1-c1ccc(F)cc1 | 3.81 (active)
59 | Cc1cc(NC(=O)CSCc2nc(-c3cccc(Cl)c3)oc2C)no1 | 1.06
60 | COc1cc(NC(=O)N2CCOCC2)cc(OC)c1 | 1.07
61 | CCc1cc(=O)oc2cc(C)cc(OC(C)C(=O)O)c12 (stereo unspecified) | 3.78 (active)
62 | CCOC(=O)C1CCN(C(=O)CSc2cc(=O)n(C)c3ccccc23)CC1 | 1.32
63 | O=S(=O)(NCc1ccc2c(c1)OCO2)c1cccc2nsnc12 | 1.04
64 | CC(C)Cn1c(CCC(=O)O)ccc1-c1cccs1 | 3.14 (active)
65 | O=C(NC1CCCCC1)c1ccc2c(=O)n(CC3CCCO3)c(=O)[nH]c2c1 (stereo unspecified) | 2.11 (active)
66 | Cc1ccc(C(=O)N2CCN(C3CCCCC3)CC2)s1 | 1.14
